The panel holds about 83,000 compounds, 20% with a hit somewhere; the sample as a whole holds those more often.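 Interpretation: 100, growth as untreated; towards 0, rising growth inhibition; 0, no net growth; 0 to -100, cell death. Compounds scoring below 10 were considered active.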 Unmarked numbers belong to inactive results. The source made the active and inactive calls.
Key:
Experiment in all cases: NCI-60 one-dose screen, 48 h (100 = growth as untreated, 0 = no growth, -100 = all killed)
[1] = test system: NCI-H23 lung; conditions: 10 µM unless noted
[2] = test system: NCI-H226 lung; conditions: 10 µM unless noted
[3] = test system: NCI-H322M lung; conditions: 10 µM unless noted
[4] = test system: HOP-62 NSCLC; conditions: 10 µM unless noted
[5] = test system: NCI-H460 lung; conditions: 10 µM unless noted
[6] = test system: NCI-H522 lung; conditions: 10 µM unless noted
[7] = test system: A549/ATCC NSCLC; conditions: 10 µM unless noted
[8] = test system: 786-0 renal; conditions: 10 µM unless noted
[9] = test system: COLO 205 colon; conditions: 10 µM unless noted
[10] = test system: DU-145 prostate; conditions: 10 µM unless noted
[11] = test system: K-562 leukemia; conditions: 10 µM unless noted
[12] = test system: MALME-3M melanoma; conditions: 10 µM unless noted
[13] = test system: MDA-MB-231 breast; conditions: 10 µM unless noted
[14] = test system: RXF 393 renal; conditions: 10 µM unless noted
[15] = test system: SF-268 CNS; conditions: 10 µM unless noted
[16] = test system: SF-295 CNS; conditions: 10 µM unless noted
[17] = test system: SF-539 CNS; conditions: 10 µM unless noted
[18] = test system: UACC-257 melanoma; conditions: 10 µM unless noted
[19] = test system: HOP-92 NSCLC; conditions: 10 µM
[20] = test system: M14 melanoma; conditions: 10 µM unless noted

Structure (SMILES) | growth [1] | growth [2] [%] | growth [3] [%] | growth [4] [%] | growth [5] | growth [6] | growth [7] | growth [8] | growth [9] | growth [10] | growth [11] | growth [12] | growth [13] | growth [14] | growth [15] [%] | growth [16] | growth [17] | growth [18] | growth [19] [%] | growth [20]
CNCc1cccc2c1OCCCCCCC(C)(O)CC(C)(C)S(=O)(=O)c1ccc(cc1)-c1cnc(N)c(n1)C(=O)N2 (stereo not given) | 9.01% (active) | 43.5 | 46.2 | 59.2 | -56.3% (active) | -66.8% (active) | 11.4% | -11.9% (active) | -48.2% (active) | 9.36% (active) | -29.3% (active) | -58.7% (active) | -6.41% (active) | -90.7% (active) | 13.2 | 10.9% | -72% (active) | 18.1% | – | –
CCNC(=O)N1CCc2cc(OC)c(OCCc3ccc(OC)cc3)cc2C1c1ccc(Cl)cc1C (stereo not given) | 25.1% | 32.4 | 46.6 | 27.7 | 1.35% (active) | -16.2% (active) | 9.93% (active) | 9.78% (active) | 13.9% | 16.2% | 12.3% | 60.4% | 12.4% | -4.98% (active) | 27.1 | 13.3% | 5.79% (active) | 44.7% | – | –
O=C(NNc1nc2cc(F)c(F)cc2n2c(CN3CC4CNCC4C3)ccc12)c1cnccn1 (stereo not given) | 26.7% | 16.8 | 26.7 | 10.8 | 1.73% (active) | – | 16.9% | 16.5% | 11.4% | 22.1% | 14.1% | 7.02% (active) | 39.6% | – | 15.8 | 5.87% (active) | 8.64% (active) | 7.77% (active) | 37.4 | –
O=C(O)c1ccc(-n2cc(CNc3cccc(Cl)c3)c(-c3ccc(F)cc3)n2)cc1 | 101% | 112 | 103 | 101 | 98% | – | 92.7% | 110% | 120% | 102% | 76.4% | 82.8% | 91.7% | – | 109 | 87.6% | 96.1% | 96.8% | 105 | –
CC(c1ccccc1)N1CSc2nc3ncncc3n2C1 (stereo not given) | 24.1% | 48.8 | 40.9 | 26.9 | 51.2% | – | 72% | 29.6% | 32.8% | 33.3% | 20.9% | 38.2% | 32.7% | – | 28.4 | 21.6% | 23.5% | 44.5% | 65.5 | –
Nc1ncc(-c2ccc3ncnc(Nc4cccc(Cl)c4F)c3c2)cn1 | 72.8% | 66.6 | 11 | 47.5 | 62.2% | – | 51.9% | 43.5% | 86.4% | 48.9% | 80.5% | 49.3% | 55.3% | – | 53.8 | 44.9% | 68.4% | 89.4% | 31.3 | –
c1cc(-c2nc3ccc4[nH]ncc4c3c3c2CCCC3)[nH]n1 | 54.8% | 74.9 | 76.6 | 68.6 | 38.8% | 30.9% | 48.1% | 64.7% | 54.1% | 63% | 64% | 87.7% | 89.2% | 38% | 71.4 | 67.5% | 54.1% | 91.1% | – | 39.7%
CC1(COc2ccc3ncc(C#Cc4cncc(C(=O)Nc5cccc(C(F)(F)F)c5)c4)n3n2)COC1 | 60.9% | 25 | 95.9 | 63.7 | 85.4% | 75.5% | 88.3% | 97.9% | 80.7% | 91.1% | 47.8% | 71.1% | 44.5% | -4.67% (active) | 76.1 | 79.6% | 60.1% | 98.1% | – | –
CCc1cccc2c3c(sc12)C(c1ccc(OC)cc1)C(C#N)=C(/N=C/c1ccc(Cl)cc1)O3 (stereo not given) | 19.9% | 41.2 | 55.1 | 33.8 | 11.5% | -40.4% (active) | 41.5% | 39.3% | -18.9% (active) | 18.8% | 11.1% | 48.3% | 40.3% | -11.4% (active) | 60 | 6.9% (active) | 1.2% (active) | 72% | – | 4.74% (active)
